# Measured values from PubChem BioAssay AID651813 (National Center for Advancing Translational Sciences (NCATS), 2012).
# Screen size: about 2,100 compounds; about 1,100 (52%) were called active. Inconclusive results (about 27%) are left out. The call rests on the fitted dose curve; in most records, active means well fitted inhibition curve with a large enough effect; inconclusive means small, poorly fitted or top-dose-only effect; inactive means no such curve, though single readings can be large or run the other way. The set was probably picked from earlier hits. This is one part of the list.
# Target: DNA dC->dU-editing enzyme APOBEC-3G (Homo sapiens) (UniProt Q9HC16)
# Assay: qHTS for inhibitors of Vif-A3G interactions: Cherry picks counterscreen;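 further: hits raise yellow fluorescence by blocking Vif-driven A3G-eYFP degradation; nearly all actives have a fitted effect of over 70% in size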;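 on max response: max response given as percent of control signal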
# Conditions: HeLa A3G-eYFP + Vif (tagged APOBEC3G with the HIV-1 protein that degrades it), eYFP fluorescence, 24 h
# Text: The recent discovery and characterization of host restriction factors, which provide a potent defense to invading retroviruses, has provided new targets for antiviral drug development. APOBEC3G (A3G) and APOBEC3F (A3F) are potent cytidine deaminases that block HIV-1 replication; HIV-1 expresses the Vif protein, which counteracts A3G and A3F by binding to them and inducing their proteasomal degradation. The Vif-A3G and Vif-A3F interactions provide two potential targets for development of small molecules which can interfere with the ability of Vif to degrade A3G or A3F. […] To identify inhibitors that can interfere with Vif mediated degradation of A3G and A3F, we have developed Hela cell lines that stably express A3G or A3F tagged with eYFP at the C-terminal end (A3G-eYFP or A3F-eYFP, respectively) and Vif. In the absence of an inhibitor, Vif induces degradation of A3G-eYFP and A3F-eYFP, and the cells are not fluorescent. In the presence of an inhibitor, it is expected that Vif will be unable to degrade A3G-eYFP and/or A3F-eYFP, resulting in an increase in yellow fluorescence. In this counterscreen assay, Vif A3G was screened against the cherry picks ordered from the MLSMR. NIH Chemical Genomics Center [NCGC] NIH Molecular Libraries Probe Centers Network [MLPCN] MLPCN Grant: MH093245 Assay Submitter (PI): Vinay Pathak, National Cancer Institute
# A3G-Vif cells were harvested from T225 flask and resuspended in phenol free OPTI-MEM medium with 5% FBS. Then 5 uL of 140,000 cells/mL resuspended cells was dispensed into each well of low base Aurora COC 1,536-well plates (black walled, clear bottom) using a Multidrop Combi dispenser. After overnight culture at 37 deg C with 5% CO2, a total of 23 nL of compounds at 5 selected concentrations from the NPC or positive control (2 mM stock of MG132) in DMSO was transferred to each well of the assay plate using a pintool (Kalypsys, San Diego, CA), and the plates were further incubated at 37 deg C with 5% CO2 for 24 hours. After that, the plates were measured on Acumen Explorer (TTP Lab Tech). The fluorescence was detected by 488 nm/Ex and […].
# Potency means the concentration at half of the fitted maximal effect.
# Sequence of DNA dC->dU-editing enzyme APOBEC-3G (Homo sapiens) (Q9HC16 whole entry, looked up): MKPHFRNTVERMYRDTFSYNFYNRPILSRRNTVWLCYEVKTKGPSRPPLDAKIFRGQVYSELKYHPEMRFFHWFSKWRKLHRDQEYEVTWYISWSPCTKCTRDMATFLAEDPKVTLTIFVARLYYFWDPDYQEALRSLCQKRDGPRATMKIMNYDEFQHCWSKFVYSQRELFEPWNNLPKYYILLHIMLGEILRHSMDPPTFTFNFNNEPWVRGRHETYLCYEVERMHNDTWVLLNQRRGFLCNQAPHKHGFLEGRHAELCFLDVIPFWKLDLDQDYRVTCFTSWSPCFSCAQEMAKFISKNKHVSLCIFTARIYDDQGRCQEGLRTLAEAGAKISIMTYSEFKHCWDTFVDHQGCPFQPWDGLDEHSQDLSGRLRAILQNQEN
Compound,Potency,max response
CC(=O)Nc1cccc(-c2ccnc3c2CC(C(=O)NCc2ccco2)O3)c1 (configuration not stated),6.27 µM (active),
Cc1ccc(CNC(=O)c2ccccc2NC(=O)c2nsc3ccccc23)cc1,23.1 µM (active),
O=C(Cc1ccccc1)c1ccccn1,12.5 µM (active),
Nc1ccc2c3c(cccc13)-c1ccccc1-2,2.31 µM (active),
CN1C(=O)/C(=C/c2ccc(N3CCCCCC3)o2)C(=O)NC1=S,15.8 µM (active),
O=C1NC(=O)N(c2ccc3c(c2)OCO3)C(=O)/C1=C/c1ccc(N2CCCCC2)o1,23.1 µM (active),
Cc1cccc(CN2CCCC(C(=O)c3cccc(OC(C)C)c3)C2)n1 (configuration not stated),,2.93% (inactive)
CC1=CC(=Cc2sc3ccccc3[n+]2C)C=C(C)O1,20.6 µM (active),
ClCCN(CCCl)c1ccc(C=Cc2ccncn2)cc1,,-8.89% (inactive)
Cc1cc(N2CCCC2)ccc1C=C(C#N)C#N,11.6 µM (active),
Cc1c(Cl)cccc1NC(=O)c1oc2ccc(S(=O)(=O)N3CCC4(CC3)OCCO4)cc2c1C,7.31 µM (active),
O=c1c2ccccc2nc(/C=C/c2ccc([N+](=O)[O-])o2)n1-c1ccc(O)cc1,8.86 µM (active),
O=Cc1c(C(=O)O)n(Cc2ccc(Cl)cc2)c2ccccc12,3.66 µM (active),
CCN(CC)c1ccc(N=Cc2c(O)n(CCC3=CCCCC3)c(=O)[nH]c2=O)cc1,23.1 µM (active),
O=c1[nH]c(CN2CC=C(c3ccccc3)CC2)nc2scc(-c3ccccc3)c12,8.2 µM (active),
Cc1cccc(-n2c(/C=C/c3ccc([N+](=O)[O-])o3)nc3ccccc3c2=O)c1,5.17 µM (active),
Cc1cccc(-n2c(/C=C/c3c(C)[nH]c4ccccc34)nc3ccccc3c2=O)c1,18.4 µM (active),
CCN(CC)c1ccc(N=Cc2c(O)n(Cc3ccccc3)c(=O)[nH]c2=O)cc1,13 µM (active),
CCN(CC)c1ccc(C=C2C(=O)N(C)C(=S)N(C)C2=O)o1,6.27 µM (active),

Compound,Potency,max response
COc1cc(C2C(C#N)=C(N)Oc3cc(O)ccc32)cc(OC)c1OC (configuration not stated),1.77 µM (active),
CC(=O)OC1C2(CC3N4C(=O)C5(CO)SSC4(CC31O)C(=O)N5C)OC(C)C(C)(C)C2=O (configuration not stated),12.5 µM (active),
CN1/C(=C\C=C2C(=O)NC(=O)NC2=O)C(C)(C)c2ccccc21,2.91 µM (active),
COc1ccc2nc(NC(=O)c3nc(S(=O)(=O)Cc4cccc(C)c4)ncc3Cl)sc2c1,,58.8% (inactive)
CN(C)c1ccc(C(=O)c2ccc(N(C)C)cc2)cc1,1.58 µM (active),
C=CCn1c(O)c(C(C)=Nc2ccc(N(CC)CC)cc2)c(=O)[nH]c1=O,9.94 µM (active),
CCN(CC)c1ccc(/C=C2\C(=O)NC(=S)N(c3ccc(OC)cc3OC)C2=O)o1,18.4 µM (active),
COc1ccc(-n2cnc3cc(C(=O)N4CCC5(CC4)OCCO5)ccc32)cc1,9.94 µM (active),
Cc1cc(/C=C2\C(=O)NC(=O)N(c3ccc(Br)cc3)C2=O)c(C)n1C,,8.75% (inactive)
CCCCNC(=O)/C(C#N)=c1\s/c(=C\c2ccccc2OC(F)F)c(=O)n1CCCOC,18.4 µM (active),
CN1CCN(c2ccc(/C=C3\C(=O)NC(=S)N(c4cccc(Br)c4)C3=O)o2)CC1,16.4 µM (active),
CCN1C(=O)/C(=C/c2ccc(N(CC)CC)cc2OC)C(=O)NC1=S,18.4 µM (active),
CCN(CC)c1ccc2c(cc1=O)[C@@H](NC)CCc1cc(OC)c(OC)c(OC)c1-2,2.5 µM (active),
COc1ccc(-n2c(/C=C/c3ccc(O)c(OC)c3)nc3ccccc3c2=O)cc1,23.1 µM (active),
CN1C(=O)/C(=C\c2ccc(N3CCCCC3)o2)C(=O)NC1=S,17.7 µM (active),
N#CC1=C(N)Oc2c(c(=O)sc3ccccc23)C1c1cccnc1 (configuration not stated),5.59 µM (active),
CCN(CC)c1ccc(/C=C2\C(=O)NC(=S)N(C)C2=O)o1,14 µM (active),
CC(C)c1ccc(N2C(=O)NC(=O)/C(=C/C=C/c3ccco3)C2=O)cc1,14 µM (active),
C=C1C(=O)OC2C1CCC(C)C1(O)C=CC(=O)C21C (configuration not stated),8.86 µM (active),

Compound,Potency,max response
CN1C(=O)C(=Cc2ccc(N3CCOCC3)o2)C(=O)N(C)C1=S,20.6 µM (active),
COc1ccc(-c2ccc(OC)c(OC)c2OC)cc1,3.96 µM (active),
Cc1cccc(-n2c(O)c(/C=C/C=Nc3ccccc3)c(=O)[nH]c2=O)c1,,59.1% (inactive)
CC(=O)O[C@@]12CO[C@@H]1C[C@H](OC1OCC(O)C(O)C1O)[C@@]1(C)C(=O)[C@H](O)C3=C(C)[C@@H](OC(=O)[C@H](O)[C@@H](NC(=O)c4ccccc4)c4ccccc4)C[C@@](O)([C@@H](OC(=O)c4ccccc4)C12)C3(C)C (some centres not stated),1.25 µM (active),
CN1C(=O)C(=Cc2ccc(N3CCCCC3)o2)C(=O)N(C)C1=S,2.91 µM (active),
CC(C)c1ccc(N2C(=O)NC(=O)/C(=C\C=C\c3ccco3)C2=O)cc1,14 µM (active),
O=c1nc(/C=C/c2ccc(Cl)cc2Cl)cc(C(F)(F)F)[nH]1,17.7 µM (active),
Cc1ccccc1-n1c(/C=C/c2ccc(N(C)C)cc2)nc2ccccc2c1=O,1.46 µM (active),
COc1cc2c(cc1O)[C@@H]1Cc3ccc(OC)c(O)c3CN1CC2,12.5 µM (active),
CN1C(=O)C(=Cc2ccc(N3CCOCC3)o2)C(=O)N(C)C1=O,23.1 µM (active),
CCCCn1c(O)c(C(=O)/C=C/c2c[nH]c3ccccc23)c(=O)[nH]c1=O,4.44 µM (active),
Cc1nn(Cc2ccccc2)c(C)c1C(=O)OCC(=O)Nc1ccccc1SCC#N,15.8 µM (active),
COc1cccc(C2=CC(c3cc(Br)ccc3F)n3nnnc3N2)c1 (configuration not stated),1.84 µM (active),
Cc1cc(N(CCCl)CCCl)ccc1C=Cc1ccncn1,20.6 µM (active),
CCS(=O)(=O)N1N=C(c2cccc(NS(C)(=O)=O)c2)CC1c1ccccc1 (configuration not stated),20.6 µM (active),
NC(=Nc1ccccc1)NN=Cc1c[nH]c2ccccc12,2.23 µM (active),
Cc1ccccc1-n1c(O)c(/C=C/C=Nc2ccccc2)c(=O)[nH]c1=O,,55.1% (inactive)
O=C1NC(=O)N(c2ccc3c(c2)OCO3)C(=O)/C1=C\c1ccc(N2CCCCC2)o1,20.6 µM (active),
O=C1NC(=S)SC1=Cc1ccc(N(CCCl)CCCl)cc1,15.8 µM (active),
